TRPML1 inh – inhibitors of human TRPML1 channel; Q9GZU1; 390,000 compounds, 0.02% hits; activity change, negative = inhibition, % (no concentration beside the values); TRPML1-inducible cells, Ca2+ dye fluorescence, FDSS; active compounds read low; inhibition of EC80 agonist-evoked calcium signal; in the data active = activity change below about -50%; inconclusive = between about -30% and that limit;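 also: stimulus is agonist 54-4 at its EC80 concentration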
Target sequence (Q9GZU1 whole entry, looked up): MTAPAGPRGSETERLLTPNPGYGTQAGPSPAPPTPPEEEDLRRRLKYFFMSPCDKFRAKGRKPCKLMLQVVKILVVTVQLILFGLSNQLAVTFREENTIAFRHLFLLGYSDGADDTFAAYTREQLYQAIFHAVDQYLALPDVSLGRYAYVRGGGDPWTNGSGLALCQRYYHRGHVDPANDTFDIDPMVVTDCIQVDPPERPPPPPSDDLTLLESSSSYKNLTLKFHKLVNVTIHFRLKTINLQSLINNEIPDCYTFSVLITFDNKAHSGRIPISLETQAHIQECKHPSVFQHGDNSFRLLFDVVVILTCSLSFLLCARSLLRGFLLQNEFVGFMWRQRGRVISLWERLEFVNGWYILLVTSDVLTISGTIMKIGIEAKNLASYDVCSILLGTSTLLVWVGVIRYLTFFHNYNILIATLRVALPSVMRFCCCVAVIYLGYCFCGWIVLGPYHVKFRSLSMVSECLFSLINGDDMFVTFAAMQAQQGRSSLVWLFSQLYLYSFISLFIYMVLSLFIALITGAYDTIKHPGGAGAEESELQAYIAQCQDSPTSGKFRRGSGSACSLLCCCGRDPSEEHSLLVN
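Tet-induced TRPML1-DL cells loaded with Ca8 no-wash calcium dye were read kinetically on FDSS. Compound addition was followed by EC80 agonist 54-4 (4 uM final); inhibition was read over 110 s.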
DRD3 agonist – agonists of human D3 dopamine receptor | P35462 | D3R DiscoveRx beta-arrestin cells, luminescence, 90 min | max activation, % | 410,000 compounds, 0.58% hits; in the data active = max activation above about 30%
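Agonist-mode cell screen: cells plated at 1500/well and incubated overnight at 37 °C, then exposed to library compounds for 90 min at 37 °C. Detection reagent was added for 30–60 min at room temperature, and luminescence was read.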
DRD3 antagonist – antagonists of human D3 dopamine receptor. D3R cells, DiscoveRx beta-arrestin luminescence, antagonist mode; active compounds read low. max response, negative = inhibition, %. 360,000 compounds, 2.5% hits. P35462. AID 652054; in the data active = max response below about -50%; inconclusive = no clear call, values can overlap the other calls
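Cells expressing the human receptor were seeded at 1500 cells/well, incubated overnight at 37 degrees C in 5% CO2, then exposed to library compounds with dopamine controls for 90 minutes at 37 degrees C before luminescent detection.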
TRPML1 ag – agonists of human TRPML1 channel; activation, % (no concentration beside the values); 410,000 compounds, 0.12% hits; TRPML1-expressing cells, Ca2+ dye fluorescence, FDSS; in the data active = activation above about 50%; inconclusive = mostly about 30% to 49%
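Calcium fluorescence on an FDSS kinetic reader gave the read-out. Tet-induced TRPML1-DL cells were plated overnight, dye-loaded (Ca8 with quencher, 45-90 min, room temperature, dark), then read 110 s after compound addition, and again 110 s after 4uM final 54-4 (EC80).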
Of the large screens only hits and unclear results are named; the others gave an inactive call; ! = not active in a repeat. In the library only some 2.9% were active in any assay of this set; here they are far more common.

CSc1nc(SCC(N)=O)c2c3c(sc2n1)CN(C)CC3	DRD3 antagonist -54
Cc1ccc(NS(=O)(=O)c2c(C)[nH]c(C)c2C(=O)N2CCCC2)cc1Cl	DRD3 antagonist -86
CCCCCCn1c(=O)[nH]c2nc3cc(N)c(C)cc3nc2c1=O	TRPML1 ag 70
CN1CCN(c2oc(-c3ccccc3Cl)nc2S(=O)(=O)c2ccccc2)CC1	DRD3 antagonist -79
Cc1cc(C(=O)N/N=C/c2ccc([N+](=O)[O-])cc2)c2ccccc2n1	none
CCN(CC)CCOC(=O)c1cccnc1	none (no result: TRPML1 inh, DRD3 antagonist, TRPML1 ag)
CN(C)C(=O)c1ccc(/C=C/c2ccnc3ccccc23)cc1	none (no result: TRPML1 inh, DRD3 agonist, DRD3 antagonist)
COc1ccc(C[C@H]2CN3C(=NC[C@@H]3Cc3ccc(O)cc3)N2C[C@H](C)NC(=O)c2ccc(C)c(Br)c2)cc1	DRD3 antagonist -80.6
COc1ccccc1NS(=O)(=O)c1cc(C(=O)NCC(c2cccs2)N2CCOCC2)ccc1C (configuration not stated)	none
COc1ccc(-c2cc(=O)c3cc(OC)ccc3[nH]2)cc1	none
CCCCn1nnnc1C(c1cc2ccccc2o1)N1CCN(c2c(C)cccc2C)CC1 (configuration not stated)	none (no result: TRPML1 inh)
Cc1ccc(Cl)c(OCCCCN(C)Cc2ccccc2)c1	DRD3 antagonist -90
COc1ccc(/C=C/c2ccccc2)cc1[C@H]1[C@@H]2C=CCC[C@@]2(C)C(=O)N1Cc1ccccc1	DRD3 antagonist -66
O=C(O)CCn1cc(-c2ccc(Cl)cc2)nc1-c1ccc(Cl)nc1	none
CC(C)(C)n1ncc2c(=O)n(Cc3cc(C(F)(F)F)ccc3Cl)cnc21	none (no result: DRD3 agonist, DRD3 antagonist)
Cc1ccc(NC(=S)NNc2ncc(C(F)(F)F)cc2Cl)c(C)c1	DRD3 antagonist -53
COc1ccc(NS(=O)(=O)c2cccc(C(=O)NCC(c3ccc(OC)cc3)N3CCCC3)c2)cc1 (configuration not stated)	DRD3 antagonist inconclusive
Cc1ccc2nc(-c3ccc(NC(=O)COc4ccc(Cl)c(C)c4)cc3)sc2c1	DRD3 agonist 61 (no result: DRD3 antagonist)
CCOc1ccc(-c2cc3cc(OC)c(OC)cc3c(C)n2)cc1	none
CN(CC1CCN(CCc2cccc(C(F)(F)F)c2)CC1)C(=O)c1ccc(F)cc1F	DRD3 antagonist -69
CSCCC(=O)N(C)CC1CCN(CCc2cccc(C(F)(F)F)c2)CC1	none (no result: TRPML1 inh, TRPML1 ag)
COc1ccc(NC(=O)CSc2c(C(C)C)cnc3c2c(=O)n(C)c(=O)n3C)c(OC)c1	none (no result: DRD3 antagonist)
CC1CCN(CCCNC(=O)c2n[nH]c(=O)c3ccccc23)CC1	DRD3 antagonist -62
COc1cccc(C(C)(O)c2nc(/C=C/c3ccccc3)cs2)c1 (configuration not stated)	DRD3 antagonist -61 (no result: TRPML1 inh)
O=C(O)c1cc2cccc(S(=O)(=O)N3CCOCC3)c2cc1O	DRD3 antagonist -54
Fc1cccc(CN2CCc3nc(Nc4ccc5c(c4)OCCO5)ncc3C2)c1F	none (no result: DRD3 antagonist)
COc1ccc(N2CCN(CCCNC(=O)Cn3c(-c4cccs4)cc4ccccc43)CC2)cc1	DRD3 agonist 32 (no result: DRD3 antagonist)
Nc1nc(CN2CCN(c3cccc(Cl)c3)CC2)nc(N2CCCc3ccccc32)n1	DRD3 antagonist -77
COc1ccccc1N1CCN(Cc2cc(Br)c(O)c3ncccc23)CC1	DRD3 antagonist -84
FC(F)(F)c1cnc(NNC(=S)Nc2ccc(Cl)cc2)c(Cl)c1	DRD3 antagonist -64
OC(CSc1c(Cl)cccc1Cl)CN1CCN(c2ccc(F)cc2)CC1 (configuration not stated)	DRD3 antagonist -89
CCOC(=O)c1cc(C)n(CC2CCC(C(=O)Nc3ccc(Cl)cc3)CC2)c1C (configuration not stated)	none (no result: DRD3 antagonist)
O=C(NCc1ccco1)c1ccc2c(=O)n(CCC3=CCCCC3)c(=O)[nH]c2c1	none
COc1ccc(C(=O)N/N=C(\C)c2ccccn2)cc1OC	DRD3 antagonist -54
NC(=O)CC(NC(=O)Cc1ccc(Cl)cc1)c1ccc(NC2CC3CCC2C3)c([N+](=O)[O-])c1 (configuration not stated)	DRD3 antagonist -63
C=CCn1cccc(/C=C/C(=O)c2ccc(C(C)(C)C)cc2)c1=S	DRD3 antagonist -60
O=C(CN1C(=O)C2C3C=CC(C3)C2C1=O)OCC(=O)c1ccc(Cl)c([N+](=O)[O-])c1 (configuration not stated)	DRD3 antagonist -70
CCOc1ccccc1NC(=O)c1nc2nc(C)cc(C(F)F)n2n1	none (no result: DRD3 antagonist)
CCNC(=S)NS(=O)(=O)c1ccc(Cl)cc1	none
O=C(NCCN1CCCCC1)Nc1ccc(Br)cc1	DRD3 antagonist -54.4
COC(=O)c1ccc(C23CC4(C2)[C@H](CN(Cc2cccnc2)[C@@H]4c2ccccc2)C3c2ccc(C(F)(F)F)cc2)cc1 (some centres not stated)	none
C#C[C@]1(O)CC[C@H]2[C@@H]3CCC4=CC(=O)CC[C@@H]4[C@H]3C(=C)C[C@@]21CC	none (no result: TRPML1 inh, DRD3 antagonist, TRPML1 ag)
Cc1nnc(N2CCN(c3ccccc3)CC2)c2c1nnn2Cc1ccc(F)cc1	none (no result: DRD3 antagonist)
CSCCC(C(=O)Nc1c(C)cccc1C)N1CCN(C/C=C/c2ccccc2)CC1 (configuration not stated)	DRD3 antagonist -81 (no result: TRPML1 inh)
COC(=O)CSc1[nH]c2ccc(Br)cc2c1[N+](=O)[O-]	none
CCOc1ccc(CN2CCN(Cc3cnn(CC)c3C)CC2CCO)cc1 (configuration not stated)	none
O=C1c2ccccc2C(=O)N1c1cccc(O)c1	none (no result: TRPML1 inh, DRD3 agonist, DRD3 antagonist)
C[C@@H](O)[C@H](N)C(=O)O	none (no result: TRPML1 inh, DRD3 antagonist, TRPML1 ag)
CCc1nc2ccc(C(=O)NCCOc3ccc(OC)cc3)cn2c1N(CCC(C)C)CCN(C)C	DRD3 antagonist -89
O=S(c1ccc2ccccc2c1)c1cnns1 (configuration not stated)	DRD3 antagonist -55
CC1=C/C(=C(/c2ccc(O)c(C)c2)c2ccccc2S(=O)(=O)O)C=CC1=O	DRD3 antagonist -56
CCNC(=O)C(=O)NCCC1CCCCN1S(=O)(=O)c1cccs1 (configuration not stated)	DRD3 antagonist -54
O=C(CN1C(=O)COc2ccc(S(=O)(=O)Nc3ccccc3)cc21)Nc1cccc(Cl)c1	none (no result: DRD3 antagonist)
O=C(NCCN1CCCC1)c1ccc(Br)cc1	DRD3 antagonist -76.8
Cc1cc(C)c(C2C(C#N)=C(N)Oc3n[nH]c(C)c32)cc1CN1CCOCC1 (configuration not stated)	DRD3 antagonist -60

From PubChem
